Assay results from the supplement of paper PMC10849652.
Of roughly 7,900 targets only a part is listed; those with a hit were picked by preference. About 0.6% of all pairs of compound and target were hits.

Each target was assayed with CN(CCOC1=CC=C(C=C1)C[C@H]2C(=O)NC(=O)S2)C3=CC=CC=N3 (racemic) [rosiglitazone] (assay: log2 fold change, soluble protein after heating vs DMSO (PISA); higher = thermal stabilisation; K562 cells, 10 uM, 30 min; active = over 0.2 and 3.5 SD of the protein, either way, in both replicates (recomputed)).
How it was run: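 K562 cells at 2×10^6 cells/mL were exposed to 10 μM compound for 30 min, then aliquots were heated for 3 min across 48°C-58°C, pooled, and extracted in PBS containing 0.5% NP-40 at 4°C. The supernatant after 21,000xg for 90 min was taken as soluble protein and measured by TMTpro 16plex LC-MS/MS with channel sums equalised. Thermal stability is reported relative to control samples, with values from duplicates. Fold changes are given on a log2 scale.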

Sequence of UniProt P06865 (P06865 whole entry, looked up): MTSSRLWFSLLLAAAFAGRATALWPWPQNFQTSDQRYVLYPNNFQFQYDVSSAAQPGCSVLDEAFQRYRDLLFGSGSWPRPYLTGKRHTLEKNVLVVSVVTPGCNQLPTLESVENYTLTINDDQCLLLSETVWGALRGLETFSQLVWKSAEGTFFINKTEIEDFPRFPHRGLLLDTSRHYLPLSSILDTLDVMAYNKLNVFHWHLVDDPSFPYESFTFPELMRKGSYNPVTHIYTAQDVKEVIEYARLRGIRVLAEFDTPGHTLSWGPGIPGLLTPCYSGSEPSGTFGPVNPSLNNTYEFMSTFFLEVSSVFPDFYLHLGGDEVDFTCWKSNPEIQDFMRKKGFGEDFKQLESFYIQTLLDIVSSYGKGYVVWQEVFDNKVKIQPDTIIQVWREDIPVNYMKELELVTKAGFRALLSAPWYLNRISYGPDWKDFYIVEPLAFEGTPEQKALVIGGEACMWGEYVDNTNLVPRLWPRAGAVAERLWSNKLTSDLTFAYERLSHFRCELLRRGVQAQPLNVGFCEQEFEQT
Sequence of UniProt P23327 (P23327 whole entry, looked up): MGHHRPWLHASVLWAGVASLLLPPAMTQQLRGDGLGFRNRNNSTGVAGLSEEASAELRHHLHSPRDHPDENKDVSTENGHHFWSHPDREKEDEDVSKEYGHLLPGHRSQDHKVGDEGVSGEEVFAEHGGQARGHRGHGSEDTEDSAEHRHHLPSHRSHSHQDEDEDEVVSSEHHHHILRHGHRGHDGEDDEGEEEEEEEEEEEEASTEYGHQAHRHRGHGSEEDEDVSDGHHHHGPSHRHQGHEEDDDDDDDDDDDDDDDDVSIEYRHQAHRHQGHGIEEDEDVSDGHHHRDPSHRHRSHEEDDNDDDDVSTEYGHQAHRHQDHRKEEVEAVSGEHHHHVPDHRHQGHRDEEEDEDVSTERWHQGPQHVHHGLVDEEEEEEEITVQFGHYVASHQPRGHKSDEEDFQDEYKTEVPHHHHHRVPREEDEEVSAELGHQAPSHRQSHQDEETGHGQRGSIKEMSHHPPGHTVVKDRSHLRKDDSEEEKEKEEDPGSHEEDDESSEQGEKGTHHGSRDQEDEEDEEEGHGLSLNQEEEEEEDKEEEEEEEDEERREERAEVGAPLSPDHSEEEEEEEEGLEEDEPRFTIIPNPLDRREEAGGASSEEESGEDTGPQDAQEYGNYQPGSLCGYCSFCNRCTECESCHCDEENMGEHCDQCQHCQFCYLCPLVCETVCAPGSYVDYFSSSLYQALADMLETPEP
Sequence of UniProt O00458 (O00458 whole entry, looked up): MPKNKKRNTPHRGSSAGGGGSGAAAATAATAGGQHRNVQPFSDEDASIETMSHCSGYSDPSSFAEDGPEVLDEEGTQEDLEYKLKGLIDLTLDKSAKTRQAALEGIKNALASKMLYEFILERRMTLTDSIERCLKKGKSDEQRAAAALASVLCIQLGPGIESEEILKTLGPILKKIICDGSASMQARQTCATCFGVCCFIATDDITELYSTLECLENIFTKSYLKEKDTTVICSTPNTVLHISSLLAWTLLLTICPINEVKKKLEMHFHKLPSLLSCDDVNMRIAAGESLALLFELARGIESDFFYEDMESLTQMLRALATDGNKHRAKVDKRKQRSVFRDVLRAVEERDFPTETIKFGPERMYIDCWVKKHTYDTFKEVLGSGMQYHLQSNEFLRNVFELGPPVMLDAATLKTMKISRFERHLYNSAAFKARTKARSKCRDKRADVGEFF
Sequence of UniProt Q9UKD1 (Q9UKD1 whole entry, looked up): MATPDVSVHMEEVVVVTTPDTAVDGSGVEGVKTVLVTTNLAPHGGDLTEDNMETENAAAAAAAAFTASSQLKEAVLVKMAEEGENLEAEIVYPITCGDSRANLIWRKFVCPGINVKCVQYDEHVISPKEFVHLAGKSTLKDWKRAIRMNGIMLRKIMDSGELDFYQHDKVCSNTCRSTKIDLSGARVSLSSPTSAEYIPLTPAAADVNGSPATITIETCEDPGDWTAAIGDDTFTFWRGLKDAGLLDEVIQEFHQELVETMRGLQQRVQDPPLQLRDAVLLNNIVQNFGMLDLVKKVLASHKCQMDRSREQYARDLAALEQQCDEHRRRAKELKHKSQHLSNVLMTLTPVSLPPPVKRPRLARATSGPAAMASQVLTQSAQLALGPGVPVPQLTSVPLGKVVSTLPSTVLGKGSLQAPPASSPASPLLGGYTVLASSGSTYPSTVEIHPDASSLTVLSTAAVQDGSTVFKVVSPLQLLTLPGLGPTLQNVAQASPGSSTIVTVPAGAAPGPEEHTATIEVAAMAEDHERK
Sequence of UniProt P13807 (P13807 whole entry, looked up): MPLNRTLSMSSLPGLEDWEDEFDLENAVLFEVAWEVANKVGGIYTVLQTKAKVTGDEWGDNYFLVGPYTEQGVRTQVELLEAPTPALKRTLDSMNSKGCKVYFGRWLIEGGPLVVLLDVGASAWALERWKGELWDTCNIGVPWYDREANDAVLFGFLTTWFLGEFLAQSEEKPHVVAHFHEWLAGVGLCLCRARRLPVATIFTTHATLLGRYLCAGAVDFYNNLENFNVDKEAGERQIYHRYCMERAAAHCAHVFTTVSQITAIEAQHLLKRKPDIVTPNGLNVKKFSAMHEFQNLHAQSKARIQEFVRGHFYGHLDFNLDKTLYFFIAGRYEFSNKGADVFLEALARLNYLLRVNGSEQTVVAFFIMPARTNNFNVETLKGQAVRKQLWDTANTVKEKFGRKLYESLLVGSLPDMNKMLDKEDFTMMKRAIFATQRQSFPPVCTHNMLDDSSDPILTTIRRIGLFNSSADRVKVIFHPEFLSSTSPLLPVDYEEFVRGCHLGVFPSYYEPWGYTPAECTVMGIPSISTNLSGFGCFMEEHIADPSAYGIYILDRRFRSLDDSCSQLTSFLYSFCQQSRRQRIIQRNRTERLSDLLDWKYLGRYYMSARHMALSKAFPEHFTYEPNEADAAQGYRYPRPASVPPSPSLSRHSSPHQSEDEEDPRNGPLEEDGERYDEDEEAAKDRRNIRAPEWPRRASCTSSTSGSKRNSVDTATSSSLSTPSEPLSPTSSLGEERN
Sequence of UniProt Q9Y613 (Q9Y613 whole entry, looked up): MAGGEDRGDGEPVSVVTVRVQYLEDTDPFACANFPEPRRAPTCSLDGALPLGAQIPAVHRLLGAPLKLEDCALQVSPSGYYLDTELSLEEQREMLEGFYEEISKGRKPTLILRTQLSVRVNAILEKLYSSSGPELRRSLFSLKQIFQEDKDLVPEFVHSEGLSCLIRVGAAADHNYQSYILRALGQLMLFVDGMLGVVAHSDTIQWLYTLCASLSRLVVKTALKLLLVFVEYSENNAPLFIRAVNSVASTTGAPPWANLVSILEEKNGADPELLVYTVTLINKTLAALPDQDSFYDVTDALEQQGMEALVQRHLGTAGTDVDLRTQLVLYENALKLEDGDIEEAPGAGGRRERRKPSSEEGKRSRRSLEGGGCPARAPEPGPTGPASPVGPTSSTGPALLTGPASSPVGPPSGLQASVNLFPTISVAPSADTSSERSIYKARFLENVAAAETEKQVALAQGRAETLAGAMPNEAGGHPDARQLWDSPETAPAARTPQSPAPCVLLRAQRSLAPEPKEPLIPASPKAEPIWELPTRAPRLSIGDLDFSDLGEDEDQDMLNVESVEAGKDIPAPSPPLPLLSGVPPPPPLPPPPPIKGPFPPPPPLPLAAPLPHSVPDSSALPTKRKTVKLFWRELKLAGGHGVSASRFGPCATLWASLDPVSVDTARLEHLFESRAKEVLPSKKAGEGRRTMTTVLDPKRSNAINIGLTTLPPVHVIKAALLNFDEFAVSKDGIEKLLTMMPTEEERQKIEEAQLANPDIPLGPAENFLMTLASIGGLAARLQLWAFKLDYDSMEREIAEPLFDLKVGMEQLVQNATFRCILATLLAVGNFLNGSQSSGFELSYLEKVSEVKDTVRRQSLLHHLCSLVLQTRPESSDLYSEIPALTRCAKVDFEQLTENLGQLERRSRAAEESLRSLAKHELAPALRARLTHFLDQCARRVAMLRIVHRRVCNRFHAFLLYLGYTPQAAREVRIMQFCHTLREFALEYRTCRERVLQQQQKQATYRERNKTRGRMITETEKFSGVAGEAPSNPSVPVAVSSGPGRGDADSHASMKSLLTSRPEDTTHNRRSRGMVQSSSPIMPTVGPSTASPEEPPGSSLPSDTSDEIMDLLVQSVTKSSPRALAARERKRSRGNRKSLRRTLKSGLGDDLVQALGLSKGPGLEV
Sequence of UniProt O76003 (O76003 whole entry, looked up): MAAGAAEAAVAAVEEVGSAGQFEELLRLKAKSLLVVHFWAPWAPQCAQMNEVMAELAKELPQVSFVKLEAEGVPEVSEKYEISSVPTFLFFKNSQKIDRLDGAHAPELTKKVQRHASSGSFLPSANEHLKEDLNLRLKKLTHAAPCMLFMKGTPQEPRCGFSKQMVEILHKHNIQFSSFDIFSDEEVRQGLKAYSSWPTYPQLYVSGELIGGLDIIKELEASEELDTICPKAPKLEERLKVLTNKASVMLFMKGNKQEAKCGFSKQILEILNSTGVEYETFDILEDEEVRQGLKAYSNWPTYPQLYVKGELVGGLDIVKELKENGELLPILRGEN
Sequence of UniProt O60725 (O60725 whole entry, looked up): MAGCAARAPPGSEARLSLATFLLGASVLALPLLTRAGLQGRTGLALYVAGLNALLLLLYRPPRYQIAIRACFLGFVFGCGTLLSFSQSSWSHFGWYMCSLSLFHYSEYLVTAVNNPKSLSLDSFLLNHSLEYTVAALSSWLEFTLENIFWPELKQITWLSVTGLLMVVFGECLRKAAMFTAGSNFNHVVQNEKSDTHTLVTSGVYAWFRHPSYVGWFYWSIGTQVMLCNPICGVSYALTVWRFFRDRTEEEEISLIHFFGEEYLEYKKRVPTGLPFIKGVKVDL
Sequence of UniProt P05114 (P05114 whole entry, looked up): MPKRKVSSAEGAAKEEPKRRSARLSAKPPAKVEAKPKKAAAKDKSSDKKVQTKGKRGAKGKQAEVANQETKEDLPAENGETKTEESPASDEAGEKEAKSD
Sequence of UniProt Q01628 (Q01628 whole entry, looked up): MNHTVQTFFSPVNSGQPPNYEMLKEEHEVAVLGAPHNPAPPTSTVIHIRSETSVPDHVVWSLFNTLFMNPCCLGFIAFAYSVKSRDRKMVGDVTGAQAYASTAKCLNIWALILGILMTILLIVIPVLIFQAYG

log2 fold change, inactive:
FHOD1 (UniProt Q9Y613) 0.039
GLB1 (UniProt P16278) -0.023
HDGFL2 (UniProt Q7Z4V5) -0.004
FYB1 isoform 3 (UniProt O15117) 0.115
GSTT1 (UniProt P30711) -0.024
HEXA (UniProt P06865) 0
GLUL (UniProt P15104) -0.022
HS1BP3 (UniProt Q53T59) 0.07
ICMT (UniProt O60725) 0.033
HNRNPH2 (UniProt P55795) 0.038
GGA2 (UniProt Q9UJY4) 0.083
GBA2 (UniProt Q9HCG7) -0.07
HK2 (UniProt P52789) 0.032
GMEB2 (UniProt Q9UKD1) 0.145
IFRD1 (UniProt O00458) 0
HDAC7 isoform 5 (UniProt Q8WUI4) 0.011
HNRNPUL1 (UniProt Q9BUJ2) -0.001
HSD17B12 (UniProt Q53GQ0) -0.016
GBF1 (UniProt Q92538) 0.081
HSPA8 (UniProt E9PN89) 0.049
GOLGB1 isoform 2 (UniProt Q14789) 0.004
GLRX3 (UniProt O76003) 0.014
HMGN1 (UniProt P05114) -0.027
FKBP3 (UniProt Q00688) -0.002
GDE1 (UniProt Q9NZC3) -0.003
HRC (UniProt P23327) -0.008
HEXB (UniProt P07686) -0.008
GYS1 (UniProt P13807) -0.1
FDXR isoform 7 (UniProt P22570) 0.035
GTF2B (UniProt Q00403) 0.083
GLYR1 (UniProt Q49A26) -0.292
GPKOW (UniProt Q92917) 0.045
IFITM3 (UniProt Q01628) -0.096
GALC (UniProt P54803) -0.006
